D2 ag-1: D2 dopamine receptor (human) agonism | P14416 | HEK293 T-REx D2 cells, calcium flux agonist mode | activation, % at 2 µM | 0.53% of 340,000 active | AID 485358;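 active = activation over 3 SD above normal in the single-dose calcium agonist read, cut at about 30% in these data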; also: 0% is about no effect
Target sequence (P14416 whole entry, looked up): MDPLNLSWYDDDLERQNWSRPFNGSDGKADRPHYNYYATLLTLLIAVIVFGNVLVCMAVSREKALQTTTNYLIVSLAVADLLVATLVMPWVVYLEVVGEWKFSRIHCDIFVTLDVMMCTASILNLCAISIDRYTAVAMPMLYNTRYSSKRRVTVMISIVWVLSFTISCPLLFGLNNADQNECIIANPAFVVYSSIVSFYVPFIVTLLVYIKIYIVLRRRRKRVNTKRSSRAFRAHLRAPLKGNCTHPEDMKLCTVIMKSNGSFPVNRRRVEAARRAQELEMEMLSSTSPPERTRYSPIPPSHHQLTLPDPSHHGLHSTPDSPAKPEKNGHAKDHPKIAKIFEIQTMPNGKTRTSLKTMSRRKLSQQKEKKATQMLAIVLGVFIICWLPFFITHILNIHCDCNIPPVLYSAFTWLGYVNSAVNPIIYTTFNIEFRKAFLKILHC
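Agonism scored from kinetic calcium signal (1 read/sec, 180 s) following compound pin transfer, after a 10 s baseline. Cells: HEK293 Trex line expressing inducible D2 receptor coupled to calcium, dye-loaded after overnight culture at 30 C.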
D2 PAM-1: positively modulates the human D2 dopamine receptor allosterically; potentiation, % at 10 µM; 0.34% of 340,000 active; HEK293 T-REx D2, calcium flux, EC20 dopamine potentiation;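 active = potentiation over 3 SD above the plate norm, cut at about 30% in these data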; also: 0% is about no effect
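Potentiation of an EC20 dopamine calcium response measured kinetically over 180 s, after a preceding 180 s compound-only read flagging agonists. Cells: inducible Hek293 Trex D2 line, 4000/well, cultured overnight at 30 C before dye loading.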
D2 antag: D2 dopamine receptor (human) antagonism. P14416. HEK293 TREx D2 cells, calcium flux, dopamine EC80. inhibition, % at 10 µM. 2% of 340,000 active; in the data active = inhibition above about 30%; inactive = below that, where a call was filed; also: 0% is about no effect
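HEK293 T-REx D2 cells, tet-induced, calcium dye no-wash. Cpd pintool add, 180 s kinetic, then EC80 DA, 180 s kinetic. Ca flux read.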
D2 ag-2: human D2 receptor agonism in beta-arrestin assay; DiscoveRx PathHunter D2 beta-arrestin, luminescence, 90 min; 100% = 57 uM dopamine signal; 0.084% of 360,000 active; activation, % (no concentration beside the values); in the data active = activation above about 40%; inconclusive = between about 15% and that limit
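Agonist mode: compounds alone added to overnight-plated D2 PathHunter cells for 90 min at 37 C, with 57 uM final dopamine (EC100) defining full response. Beta-arrestin recruitment detected by chemiluminescent reagent, read after 1 h at ambient temperature.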
D2 PAM-2: potentiates the human D2 dopamine receptor allosterically. 0.23% of 360,000 active. potentiation, % (no concentration beside the values). P14416. AID 624464. DiscoveRx D2 beta-arrestin cells, luminescence, 90 min; 100% = 57 uM dopamine signal; in the data active = potentiation above about 50%; inconclusive = mostly about 30% to 49%
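D2 cells co-treated with compound plus 50 nM dopamine (EC20) for 90 min at 37 deg C to detect potentiation. Beta-arrestin recruitment was read as enzyme-fragment luminescence after 1 h at ambient temperature. Full response was set by 57 uM dopamine.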
* marks the source's active call; other numbers are inactive results; u = inconclusive; x = not tested or not shown. Compounds with a hit are over-represented: about 2.4% of the library has one in this group of screens.

SMILES	D2 ag-1	D2 PAM-1	D2 antag	D2 ag-2	D2 PAM-2
Cc1cc(F)ccc1S(=O)(=O)Nc1ccccc1C(=O)NC1CCN(Cc2ccccc2)CC1	1.0	-17.5	26.3	-2.9	-37.5
Cc1cc(NC(=O)CSc2nc3cc(Cl)ccc3c(=O)n2CC(C)C)no1	1.4	-4.1	-7.6	x	x
O=C(Nc1ccc(S(=O)(=O)Nc2ccccn2)cc1)c1cccc([N+](=O)[O-])c1	-0.3	-2.7	38.8*	3.4	15.7
Cn1c(Cn2nnc3ccccc32)nnc1SCC(N)=O	-3.1	33.9*	6.9	-2.7	-5.0
CN(c1ccccc1C(=O)Nc1cccc(Cl)c1Cl)S(C)(=O)=O	0.5	-8.1	53.3*	-2.1	-10.8
S=C1NC2(CCCCC2)Cc2ccccc21	-0.8	-5.8	32.0*	-1.9	-6.4
O=C(Nc1ccnn1C1CCN(Cc2ccccc2)CC1)C1CCCC1	-0.1	-13.6	14.8	-2.9	-39.3
Clc1cccc(CN2CCN(c3nc4nonc4nc3NC3CC3)CC2)c1	0.4	8.3	37.7*	-2.2	-3.1
Cc1ccc2nc(NC(=O)CSc3nc4c(c(=O)n3C)SC(C)C4)sc2c1 (stereo unspecified)	0.3	32.0*	-3.1	4.3	17.3
CCOc1ccc(N(C(=O)c2snc(C(N)=O)c2N)C(C)C(=O)NC2CCCCC2)cc1 (stereo unspecified)	-2.9	x	17.8	5.7	-12.6
Cc1csc(NS(=O)(=O)c2cccc([N+](=O)[O-])c2)n1	0.9	-22.4	34.3*	1.8	-8.7
COCCN(C(=O)CSc1nnc(-c2ccccc2F)o1)c1c(N)n(CC(C)C)c(=O)[nH]c1=O	-0.1	10.5	2.5	-0.8	-2.7
Cc1ccc2nc(Nc3ccc(Br)cc3)nc(-c3ccccc3)c2c1	0.8	-5.1	x	x	x
CCn1ccnc1CN1CCCC(CO)(Cc2cccc(OC)c2)C1 (stereo unspecified)	-1.3	-3.9	10.9	-4.7	-18.8
CCOC(=O)COc1ccc(CC)cc1C(=O)c1ccn2nc(-c3ccccc3)cc2n1	0.4	1.3	x	x	x
Cc1ccc(S(=O)(=O)NCC(=O)OC(C)C(=O)c2ccccc2)cc1 (stereo unspecified)	-0.4	-2.0	30.9*	-5.5	-16.6
COC(=O)C1=C(C(=O)OC)SC(=C2C(=S)C(C)(C)N(C(=O)CC(C)C)c3ccccc32)S1	0.4	8.8	30.3*	-0.1	-12.4
S=c1[nH]nc(-c2ccco2)n1Cc1ccccc1	-2.4	11.0	5.9	0.4	-10.2
Cc1cc(=O)nc2c3ccccc3n(C(C)C(=O)Nc3cc(F)ccc3F)n12 (stereo unspecified)	x	x	x	-2.1	-11.0
CC1(C)CC(=O)C2=C(C1)N1C(=C(C#N)C2c2ccccc2Cl)N=C(N)c2ccccc21 (stereo unspecified)	-0.1	-11.0	35.8*	7.0	-2.9
CCc1ccccc1NC(=O)c1cc(S(=O)(=O)N2CCc3ccccc32)ccc1F	x	8.7	x	x	x
Nc1nc(NCCc2ccccc2)nc(NCc2ccccc2)c1[N+](=O)[O-]	0.6	0.0	45.2*	-1.6	3.2
CCN(CC)CCNC(=O)c1ccc(Sc2ccc(C)cc2)c(NC(C)=O)c1	-0.6	-31.1	53.6*	-7.4	-12.2
CCOc1cc(/C=N/NC(=O)c2cccnc2)ccc1O	0.1	3.6	31.4*	-7.6	2.7
O=C1CSC(=S)N1/N=C/c1cc(Br)c(O)c(Br)c1	84.6*	-18.5	-40.6	-6.0	1.4
SMILES	D2 ag-1	D2 PAM-1	D2 antag	D2 ag-2	D2 PAM-2
CCN(CC)c1ccc(NC(=O)c2ccc3c(c2)OCO3)c(C)c1	x	7.6	x	0.6	-1.4
COc1cc(/C=C2\SC(=O)N(Cc3ccc(F)cc3)C2=O)cc([N+](=O)[O-])c1O	-1.8	3.2	31.5*	-2.5	-0.9
CC[n+]1ccc2cc(OC)c(OC)cc2c1Cc1ccc(OC)c(OC)c1	1.7	-10.8	12.0	0.2	-4.7
COc1ccc(OC)c(CNC(=O)c2cnc3c(C)cccn3c2=O)c1	0.1	6.8	x	x	x
Cc1cc(Cl)ccc1OCCCC(=O)N1CCN(C)CC1	-0.6	-12.1	32.2*	-0.2	-26.8
O=C(CCc1ccccc1)NNC(=S)NCc1ccc(Cl)cc1	0.7	8.5	-2.4	0.4	-6.8
C=C(C)COc1ccc(-c2[nH]ncc2-c2ccccc2)c(O)c1	-0.3	7.4	-5.5	6.9	83.6*
